C diff HTS – C. difficile growth inhibitors, primary screen, HTS. 0.25% of 86,000 active. growth activity, negative = inhibition, % at 16 µg/mL (by protocol). Clostridium difficile clinical isolate growth, OD600, 24 h; stronger effect = lower value;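 active means mean growth activity at or below -80% and every replicate also at or below -80%; inconclusive means mean at or below -80% but some replicate above -80%; inactive means mean growth activity above -80%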
Pf Dd2 growth – P. falciparum Dd2 growth inhibitors, primary screen, SYBR Green fluorescence, single dose replicates; 2.3% of 94,000 active; 72 h; stronger effect = lower value; activity change, % at 10 µM; in the data active means activity change below about -80%; inconclusive means no clear call, values can overlap the other calls
Tcruzi prolif – T. cruzi intracellular proliferation inhibitors, primary screen, cell-based, beta-gal Tulahuen parasites, NIH3T3 host, luminescence. T. cruzi beta-gal in NIH3T3, GalScreen luminescence, 90 h. inhibition, % at 8.34 µM. 5.9% of 77,000 active. AID 624255, 2012;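 active means mean inhibition above about 93%, with at least 55% of replicates each passing it, limit read from the data, passing the limit was not always enough; inconclusive means only one of those two conditions holds; inactive means neither condition holds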
A number is an active result; – = inactive; ? = inconclusive; · = no result given; ! = repeats disagree. Only some compounds are listed: those with a hit (about 6.8% of all), similar ones and a draw of the others.

SMILES	C diff HTS	Pf Dd2 growth	Tcruzi prolif
C[C@@H]1CN([C@H](C)CO)S(=O)(=O)c2ccc(C3=CCCC3)cc2O[C@@H]1CN(C)C(=O)c1ccc(F)cc1	–	–	·
O=C(Nc1cc(F)ccc1F)N1CCCCN2[C@@H](CO)[C@@H](c3ccc(C4=CCCCC4)cc3)[C@@H]2C1	-95	–	–
C[C@@H]1CCCCO[C@H](CN(C)C(=O)Nc2ccc(C(F)(F)F)cc2)[C@@H](C)CN([C@H](C)CO)C(=O)c2cc(NC(=O)Nc3cccc4ccccc34)ccc2O1	–	-82	–
Cc1cc(C(=O)Nc2cccc3c2O[C@H](CN(C)Cc2ccc(C(=O)O)cc2)[C@H](C)CN([C@@H](C)CO)C3=O)n(C)n1	–	–	·
CC=Cc1ccc2n(c1=O)C[C@@H]1[C@@H](CO)[C@H](C(=O)NC3CCC3)N(Cc3ccncc3)[C@H]21 (mixture of isomers)	–	–	·
CO[C@H]1CN(C)C(=O)c2cc(C#N)ccc2OC[C@@H]2O[C@@H](CC[C@H]2OC)CCN(C)C(=O)[C@H]1C	·	–	–
COc1ccc(C#Cc2ccc([C@@H]3[C@H](CO)N4CCCCN(C(=O)Nc5ccccc5)C[C@@H]34)cc2)cc1	–	–	–
C[C@@H]1CCCCO[C@H](CN(C)C(=O)CCCN(C)C)[C@H](C)CN([C@@H](C)CO)C(=O)c2cc(NS(=O)(=O)c3ccc(F)cc3)ccc2O1	–	–	·
C[C@H]1CN([C@@H](C)CO)C(=O)c2c(c3ccccc3n2C)-c2ccccc2CO[C@@H]1CN(C)Cc1ccccc1C(F)(F)F	–	-85	·
COc1cc(CN2C[C@@H]3N[C@H](C2)C3c2ccc(-c3ccncc3)cc2)cc(OC)c1 (stereo partly specified)	–	-81	·
CC(C)(O)c1cn([C@@H]2C[C@@H]3O[C@@H](CO)CC[C@@H]3O[C@@H]2CCc2ccc(-c3cccnc3)cc2)nn1	–	–	·
COCC(=O)N(C)C[C@H]1Oc2ncc(C#Cc3ccc(F)cc3)cc2C(=O)N([C@H](C)CO)C[C@H]1C	–	–	–
C[C@@H]1CN([C@@H](C)CO)C(=O)c2cc(NC(=O)c3ccccc3)ccc2O[C@@H](C)CCCCO[C@@H]1CN(C)CC1CCCCC1	–	–	–
COc1ccc2c3c([nH]c2c1)[C@@H](CO)N(C(=O)c1cccc(F)c1)CC31CCN(C(=O)c2ccccc2)CC1	–	-88.1	·
CO[C@@H]1CN(C)C(=O)c2cc(NC(=O)c3nc4ccccc4s3)ccc2OC[C@H](C)NC[C@H]1C	·	-85	–
Cc1cc(C(=O)Nc2cccc3c2O[C@H](CN(C)C(=O)Nc2cccc4ccccc24)[C@@H](C)CN([C@@H](C)CO)C3=O)n(C)n1	–	–	–
N#C[C@H]1[C@@H](c2ccc(C#CC3CC3)cc2)[C@@H](CO)N1C(=O)Cc1ccccn1	–	–	–
CCC(=O)Nc1ccc2c(c1)C(=O)N(C)C[C@H](OC)[C@@H](C)CN(C(=O)C1CCC1)[C@@H](C)CO2	–	–	–
C[C@@H]1CCCCO[C@@H](CN(C)S(=O)(=O)c2ccc(Cl)cc2)[C@@H](C)CN([C@H](C)CO)C(=O)c2cc(NC(=O)Nc3ccccc3)ccc2O1	·	-84.3	–
COc1ccc2c3c([nH]c2c1)[C@H](CO)N(C(=O)C1CCCC1)CC31CCN(Cc2nccs2)CC1	–	-83	·
Fc1cccc(CN2C[C@@H]3N[C@H](C2)[C@@H]3c2ccc(-c3cccc(F)c3)cc2)c1	-94	–	·
C/C=C/c1ccc2c(c1)O[C@@H](CN(C)Cc1ccc(C(=O)O)cc1)[C@H](C)CN([C@H](C)CO)S2(=O)=O	–	–	·
O=C(NC[C@@H]1[C@@H](c2ccccc2)[C@@H](CO)N1Cc1cccnc1)C1CCCC1	–	–	·
C[C@H]1CN([C@@H](C)CO)C(=O)c2cccc(NC(=O)C3CCOCC3)c2O[C@@H]1CN(C)Cc1ccc(C(=O)Nc2ccccc2N)cc1	–	–	·
C[C@@H]1CN([C@@H](C)CO)C(=O)c2cc(NC(=O)Nc3ccc(C(F)(F)F)cc3)ccc2O[C@H]1CN(C)C(=O)Nc1cccc2ccccc12	–	-87	–
SMILES	C diff HTS	Pf Dd2 growth	Tcruzi prolif
COc1cccc(S(=O)(=O)N2C[C@@H]3N[C@H](C2)C3c2ccc(/C=C/c3ccccc3)cc2)c1 (stereo partly specified)	-94!	–	·
CCCN(C)C[C@@H]1OCCCC[C@@H](C)Oc2ccc(NC(=O)c3ccccc3)cc2C(=O)N([C@H](C)CO)C[C@@H]1C	–	-83!	–
CC(C)NC(=O)Nc1cccc2c1O[C@H](CN(C)C(=O)Nc1ccc(C(F)(F)F)cc1)[C@@H](C)CN([C@H](C)CO)C2=O	–	–	–
C[C@@H]1CCCCO[C@H](CN(C)Cc2ccc(C(F)(F)F)cc2)[C@H](C)CN([C@@H](C)CO)C(=O)c2cc(NC(=O)CCCN(C)C)ccc2O1	–	-89	–
Cc1ccccc1-c1ccc(C2[C@@H]3CN(S(=O)(=O)c4ccccc4C)C[C@H]2N3)cc1 (stereo partly specified)	-98!	–	·
CO[C@@H]1CN(C)C(=O)c2ccc(NC(=O)Nc3cccc(Cl)c3)cc2OC[C@H](C)NC[C@@H]1C	·	–	–
C[C@@H]1CN([C@H](C)CO)C(=O)c2cc(NC(=O)Nc3ccc4c(c3)OCO4)ccc2O[C@@H](C)CCCCO[C@@H]1CN(C)S(=O)(=O)c1ccc(Cl)cc1	–	-87.8	–
N#C[C@@H]1[C@H](c2ccc(-c3cccnc3)cc2)[C@H](CO)N1C(=O)C1CCC1	–	–	–
C[C@H](CO)N1C[C@H](C)[C@@H](CN(C)Cc2ccc(Oc3ccccc3)cc2)Oc2c(NC(=O)Nc3cccc4ccccc34)cccc2C1=O	·	–	–

Source: PubChem BioAssay
